PubChem BioAssay AID1159580 (chemical genetic matrix, 2015)
Screen size: about 5,500 compounds; about 2,000 (36%) were called active. Another 18% or so got no clear call; they are omitted. Rule as the data show it: active = normalized growth mostly below about 0.91 (no sharp cut-off); inconclusive = no clear call, values can overlap the other calls; inactive = mostly above about 0.92. Some of the results follow.

Test: chemical genetic growth profiling, strain panel (AID 1159580);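 also: tested at 20 µM; growth read once vehicle control cultures reached saturation at 30 °C; 1 = growth at the plate median or of vehicle wells; lower values mean less growth of the strain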
Details: S. cerevisiae deletion strains, growth OD
[1] = locus YDR150W, strain NUM1, stronger effect = lower value
[2] = locus YMR307W, strain GAS1, stronger effect = lower value
[3] = locus YPL055C, strain LGE1, stronger effect = lower value

Measured: normalized growth

C[C@]12C=CC(=O)C=C1CC[C@H]1[C@@H]3C[C@@H](O)[C@](O)(C(=O)CO)[C@@]3(C)C[C@H](O)[C@@]12F
inactive: locus YAL040C, strain CLN3, stronger effect = lower value 1.02 | locus YCL061C, strain MRC1 (second series), stronger effect = lower value 1.01 | [1] 1 | locus YDR363W, strain ESC2, stronger effect = lower value 1.05 | locus YER002W, strain NOP16, stronger effect = lower value 1.01 | locus YGR078C, strain PAC10, stronger effect = lower value 1 | [2] 1.02 | locus YNL128W, strain TEP1, stronger effect = lower value 1.01 | locus YNL153C, strain GIM3, stronger effect = lower value 1 | locus YNL175C, strain NOP13, stronger effect = lower value 1 | locus YNL197C, strain WHI3, stronger effect = lower value 0.987 | locus YNL224C, strain SQS1, stronger effect = lower value 1.01 | locus YOR083W, strain WHI5 (second series), stronger effect = lower value 1.01 | [3] 1.03

CSCCC(NC=O)C(=O)NC(CC(C)C)C(=O)NC(Cc1ccccc1)C(=O)O (centres undefined)
inactive: locus YAL013W, strain DEP1, stronger effect = lower value 1.01 | locus YAL021C, strain ccr4, stronger effect = lower value 1.01 | locus YAL026C, strain drs2, stronger effect = lower value 1 | locus YAL030W, strain snc1, stronger effect = lower value 1 | locus YBL061C, strain skt5, stronger effect = lower value 1 | locus YBR009C, strain hhf1, stronger effect = lower value 1 | locus YBR021W, strain FUR4, stronger effect = lower value 0.998 | locus YBR023C, strain chs3, stronger effect = lower value 1 | locus YBR171W, strain sec66, stronger effect = lower value 0.998 | locus YBR229C, strain ROT2, stronger effect = lower value 1 | locus YBR231C, strain swc5, stronger effect = lower value 0.997 | locus YBR279W, strain paf1, stronger effect = lower value 1.01 | locus YCL011C, strain gbp2, stronger effect = lower value 1 | locus YCL016C, strain dcc1, stronger effect = lower value 1 | locus YCL029C, strain bik1, stronger effect = lower value 0.983 | locus YCL061C, strain MRC1, stronger effect = lower value 1.01 | locus YCL069W, strain vba3, stronger effect = lower value 1.01 | locus YCR088W, strain abp1, stronger effect = lower value 0.999 | locus YDL005C, strain med2, stronger effect = lower value 0.988 | locus YDL035C, strain GPR1, stronger effect = lower value 0.999 | locus YDL040C, strain nat1, stronger effect = lower value 1 | locus YDL074C, strain BRE1, stronger effect = lower value 1.03 | locus YDL101C, strain DUN1, stronger effect = lower value 1.02 | locus YDL134C, strain PPH21, stronger effect = lower value 0.996 | locus YDL185W, strain tfp1, stronger effect = lower value 0.994 | locus YDL192W, strain arf1, stronger effect = lower value 0.994 | locus YDR001C, strain nth1, stronger effect = lower value 1 | locus YDR069C, strain doa4, stronger effect = lower value 1 | locus YDR101C, strain arx1, stronger effect = lower value 1 | locus YDR137W, strain rgp1, stronger effect = lower value 1.01 | [1] 1.01 | locus YDR159W, strain sac3, stronger effect = lower value 1 | locus YDR162C, strain NBP2, stronger effect = lower value 1 | locus YDR195W, strain ref2 0.97 | locus YDR297W, strain sur2, stronger effect = lower value 0.99 | locus YDR318W, strain mcm21, stronger effect = lower value 1.01 | locus YDR334W, strain swr1, stronger effect = lower value 1.01 | locus YDR335W, strain msn5, stronger effect = lower value 1 | locus YDR388W, stronger effect = lower value 1 | locus YDR392W, strain spt3, stronger effect = lower value 1.01 | locus YDR502C, strain sam2, stronger effect = lower value 1 | locus YEL003W, strain gim4, stronger effect = lower value 1 | locus YEL037C, strain rad23, stronger effect = lower value 1.01 | locus YEL061C, strain CIN8 (second series), stronger effect = lower value 1.02 | locus YEL061C, strain CIN8, stronger effect = lower value 1.01 | locus YER015W, strain faa2, stronger effect = lower value 1 | locus YER016W, strain bim1, stronger effect = lower value 1 | locus YER110C, stronger effect = lower value 1.01 | locus YER111C, strain swi4, stronger effect = lower value 1 | locus YER155C, strain BEM2 (second series), stronger effect = lower value 0.995 | locus YER155C, strain BEM2, stronger effect = lower value 1.01 | locus YER167W, strain BCK2, stronger effect = lower value 0.995 | locus YFR010W, strain ubp6, stronger effect = lower value 1 | locus YGL078C, strain dbp3, stronger effect = lower value 0.99 | locus YGL086W, strain mad1, stronger effect = lower value 1 | locus YGL167C, strain pmr1, stronger effect = lower value 1 | locus YGL173C, strain kem1, stronger effect = lower value 1.01 | locus YGL227W, strain vid30, stronger effect = lower value 0.992 | locus YGL240W, strain doc1, stronger effect = lower value 1 | locus YGL248W, strain PDE1, stronger effect = lower value 1.01 | locus YGL253W, strain hxk2, stronger effect = lower value 0.995 | locus YGR135W, strain pre9, stronger effect = lower value 1 | locus YGR252W, strain gcn5, stronger effect = lower value 1.01 | locus YHR013C, strain ard1, stronger effect = lower value 1 | locus YHR027C, strain rpn1, stronger effect = lower value 0.986 | locus YHR030C, strain SLT2, stronger effect = lower value 0.998 | locus YHR079C, strain IRE1 (second series), stronger effect = lower value 1 | locus YHR094C, strain hxt1, stronger effect = lower value 1 | locus YHR129C, strain ARP1, stronger effect = lower value 1.01 | locus YHR142W, strain chs7, stronger effect = lower value 1.01 | locus YHR200W, strain rpn10, stronger effect = lower value 0.98 | locus YIL066C, strain RNR3, stronger effect = lower value 0.996 | locus YIL073C, strain SPO22, stronger effect = lower value 1.01 | locus YIL125W, strain kgd1, stronger effect = lower value 0.998 | locus YIR030C, strain dcg1, stronger effect = lower value 0.99 | locus YJL092W, strain hpr5, stronger effect = lower value 0.993 | locus YJL095W, strain BCK1 (second series), stronger effect = lower value 1 | locus YJL095W, strain BCK1, stronger effect = lower value 1.03 | locus YJL115W, strain asf1, stronger effect = lower value 1.01 | locus YJL129C, strain trk1, stronger effect = lower value 1 | locus YJL134W, strain LCB3, stronger effect = lower value 1 | locus YJL154C, strain vps35, stronger effect = lower value 1 | locus YJL164C, strain tpk1, stronger effect = lower value 1.01 | locus YJL166W, strain qcr8, stronger effect = lower value 1.03 | locus YJL168C, strain set2, stronger effect = lower value 1.01 | locus YJL187C, strain SWE1 (second series), stronger effect = lower value 1.04 | locus YJL187C, strain SWE1, stronger effect = lower value 0.999 | locus YJR043C, strain POL32, stronger effect = lower value 0.992 | locus YJR075W, strain HOC1, stronger effect = lower value 1.02 | locus YKL009W, strain mrt4, stronger effect = lower value 1.01 | locus YKL068W, stronger effect = lower value 0.996 | locus YKL085W, strain MDH1 (second series), stronger effect = lower value 0.995 | locus YKL085W, strain MDH1, stronger effect = lower value 0.995 | locus YKL160W, strain elf1, stronger effect = lower value 1.01 | locus YKL190W, strain CNB1, stronger effect = lower value 1.01 | locus YKR001C, strain vps1, stronger effect = lower value 0.992 | locus YKR026C, strain gcn3, stronger effect = lower value 0.994 | locus YKR091W, strain srl3, stronger effect = lower value 1.01 | locus YLL001W, strain dnm1, stronger effect = lower value 1 | locus YLL026W, stronger effect = lower value 0.996 | locus YLL041C, strain sdh2, stronger effect = lower value 1.01 | locus YLR027C, strain aat2, stronger effect = lower value 0.988 | locus YLR039C, strain RIC1, stronger effect = lower value 1 | locus YLR058C, strain SHM2, stronger effect = lower value 1.02 | locus YLR102C, strain apc9, stronger effect = lower value 1 | locus YLR221C, strain rsa3, stronger effect = lower value 0.998 | locus YLR258W, strain gsy2, stronger effect = lower value 1.02 | locus YLR262C, strain YPT6 (second series), stronger effect = lower value 1.02 | locus YLR262C, strain YPT6, stronger effect = lower value 1.05 | locus YLR268W, strain sec22, stronger effect = lower value 1 | locus YLR320W, strain mms22, stronger effect = lower value 0.998 | locus YLR330W, strain CHS5, stronger effect = lower value 1.01 | locus YLR342W, strain FKS1 (second series), stronger effect = lower value 1.01 | locus YLR342W, strain FKS1, stronger effect = lower value 1 | locus YLR357W, strain rsc2, stronger effect = lower value 0.971 | locus YLR370C, strain arc18, stronger effect = lower value 1 | locus YLR371W, strain rom2, stronger effect = lower value 1.01 | locus YLR384C, strain iki3, stronger effect = lower value 1 | locus YLR418C, strain cdc73, stronger effect = lower value 0.998 | locus YML016C, strain PPZ1, stronger effect = lower value 1 | locus YML032C, strain rad52, stronger effect = lower value 0.998 | locus YML120C, strain ndi1, stronger effect = lower value 1.01 | locus YML124C, strain tub3, stronger effect = lower value 1 | locus YMR058W, strain fet3, stronger effect = lower value 1 | locus YMR078C, strain ctf18, stronger effect = lower value 1 | locus YMR125W, strain sto1, stronger effect = lower value 0.993 | locus YMR129W, stronger effect = lower value 1 | locus YMR205C, strain PFK2, stronger effect = lower value 1 | locus YMR223W, strain ubp8, stronger effect = lower value 1 | locus YMR231W, strain pep5, stronger effect = lower value 0.977 | [2] 1.05 | locus YNL067W, strain RPL9B, stronger effect = lower value 1.03 | locus YNL071W, strain lat1, stronger effect = lower value 1 | locus YNL209W, strain ssb2, stronger effect = lower value 1.01 | locus YNL233W, strain BNI4, stronger effect = lower value 1.02 | locus YNL248C, strain rpa49, stronger effect = lower value 1 | locus YNL250W, strain rad50, stronger effect = lower value 1.01 | locus YNL271C, strain bni1, stronger effect = lower value 0.996 | locus YNL298W, strain CLA4, stronger effect = lower value 1 | locus YNL307C, strain MCK1, stronger effect = lower value 1 | locus YNL322C, strain KRE1 (second series), stronger effect = lower value 0.996 | locus YNR049C, strain mso1, stronger effect = lower value 0.998 | locus YNR052C, strain pop2, stronger effect = lower value 1 | locus YOL006C, strain TOP1, stronger effect = lower value 1.06 | locus YOL012C, strain htz1 0.872 | locus YOL147C, strain pex11, stronger effect = lower value 1 | locus YOR001W, strain rrp6, stronger effect = lower value 1.01 | locus YOR061W, strain CKA2, stronger effect = lower value 0.997 | locus YOR069W, strain VPS5, stronger effect = lower value 1 | locus YOR070C, strain gyp1, stronger effect = lower value 1.02 | locus YOR080W, strain dia2, stronger effect = lower value 0.99 | locus YOR083W, strain WHI5, stronger effect = lower value 1 | locus YOR106W, strain vam3, stronger effect = lower value 1.01 | locus YOR136W, strain idh2, stronger effect = lower value 1.01 | locus YOR144C, strain elg1, stronger effect = lower value 0.987 | locus YOR184W, strain ser1, stronger effect = lower value 0.986 | locus YOR265W, strain rbl2, stronger effect = lower value 1.01 | locus YOR270C, strain vph1, stronger effect = lower value 1.03 | locus YOR290C, strain snf2, stronger effect = lower value 1.01 | locus YOR316C, strain cot1, stronger effect = lower value 1 | locus YPL051W, strain arl3, stronger effect = lower value 0.996 | [3] 1.01 | locus YPL078C, strain atp4, stronger effect = lower value 1 | locus YPL106C, strain sse1, stronger effect = lower value 0.99 | locus YPL240C, strain hsp82, stronger effect = lower value 0.999 | locus YPR119W, strain clb2, stronger effect = lower value 1 | locus YPR141C, strain kar3, stronger effect = lower value 0.985 | locus YPR163C, strain tif3, stronger effect = lower value 1 | locus YPR167C, strain met16, stronger effect = lower value 0.994 | strain wtn01, stronger effect = lower value 0.986
